# Data from PubChem BioAssay (Tox21).
# Records with an inconclusive call do not appear. The source made the active and inactive calls. Calls come from the whole dose curve; as a rule, active = well fitted cell-killing curve with a large enough effect in the repeat runs; inconclusive = weak or mixed curves, or effect the other way; inactive = no such curve, though single readings can be large or run the other way. Non-standard residues stand in square brackets, D forms with d. Residues, ends and D or L forms follow the SMILES beside them. pGlu = O=C1CC[C@@H](C(=O)O)N1
# Assay: qHTS assay for identifying genotoxic compounds that show differential cytotoxicity against isogenic chicken DT40 cell lines with known DNA damage response pathways - Rev3 mutant cell line (AID 743014); note: nearly all actives have a fitted effect of over 55% in size
# Conditions: chicken DT40 Rev3-/- viability, CellTiter-Glo, 40 h; series mostly up to 68.4 µM; activity, negative = cytotoxicity: at the top concentration
# % is set by controls: 0 for no effect and ±100 for the full control effect; potency is the fitted concentration of half-maximal effect.
SMILES,"activity, negative = cytotoxicity",Potency
CN[C@@H]1CCc2[nH]c3ccc(C(N)=O)cc3c2C1,-0.294% (inactive),–
FC(F)(F)C(F)(F)C(F)(F)C(F)(F)C(F)(F)C(F)(F)F,6.97% (inactive),–
Nc1ncnc2c1ncn2CCOCP(=O)(O)O,10.2% (inactive),–
CCCCCCCCCCCCCCCC(=O)OC[C@@H](NC(=O)C(Cl)Cl)[C@H](O)c1ccc([N+](=O)[O-])cc1,3.55% (inactive),–
C/C(=C(\CCOC(=O)c1ccccc1)SS/C(CCOC(=O)c1ccccc1)=C(/C)N(C=O)Cc1cnc(C)nc1N)N(C=O)Cc1cnc(C)nc1N,–,23.7 µM (active)
CCOc1cc(-c2nccc3cc(OC)c(OC)cc23)cc(OCC)c1OCC,–,6.68 µM (active)
CCOC(=O)[C@H](CCc1ccccc1)N[C@@H](C)C(=O)N1CC2(C[C@H]1C(=O)O)SCCS2,3.28% (inactive),–
CC(=O)N=c1sc(S(N)(=O)=O)nn1C,0.605% [at 31.4 µM] (inactive),–
CN1[C@@H]2CCC[C@H]1CC(NC(=O)c1nn(C)c3ccccc13)C2 (stereo not given in full),-0.404% (inactive),–
O=C(O[C@H]1CN2CCC1CC2)N1CCc2ccccc2[C@@H]1c1ccccc1,–,26.6 µM (active)
CCC[C@@]1(CCc2ccccc2)CC(O)=C([C@H](CC)c2cccc(NS(=O)(=O)c3ccc(C(F)(F)F)cn3)c2)C(=O)O1,-4.26% (inactive),–
COC1=C(C(=O)O)N2C(=O)[C@@H](NC(=O)[C@H](N)C3=CCC=CC3)[C@H]2SC1,4.66% (inactive),–
CCCCc1cc2c(=O)c(C(=O)OC)c[nH]c2cc1OCc1ccccc1,-6.46% (inactive),–
CCCCCCCCCCCCCCCCCC(=O)[O][Al],0.12% (inactive),–
CCNC(=O)[C@@H]1CCCN1C(=O)[C@H](CCCN=C(N)N)NC(=O)[C@H](CC(C)C)NC(=O)[C@@H](Cc1c[nH]c2ccccc12)NC(=O)[C@H](Cc1ccc(O)cc1)NC(=O)[C@H](CO)NC(=O)[C@H](Cc1c[nH]c2ccccc12)NC(=O)[C@H](Cc1cnc[nH]1)NC(=O)[C@@H]1CCC(=O)N1,–,1.19 µM (active)
C/C=C(/CC[C@@H](C)[C@H]1CC[C@H]2C3=CC[C@H]4[C@H](C)[C@@H](O)CC[C@]4(C)[C@H]3CC[C@]12C)C(C)C,6.05% (inactive),–
O=C(Nc1ccc(Br)cc1)c1cc(Br)c(Br)s1,–,33.5 µM (active)
COc1ccccc1N1CCN(CCCC(=O)c2ccc(F)cc2)CC1,–,11.9 µM (active)

SMILES,"activity, negative = cytotoxicity",Potency
C[C@H](N)C(=O)N[C@@H](C)P(=O)(O)O,0% (inactive),–
NC[C@@H]1O[C@H](O[C@H]2[C@@H](O)[C@H](O[C@@H]3[C@@H](O)[C@H](N)C[C@H](N)[C@H]3O[C@H]3O[C@H](CO)[C@@H](O)[C@H](O)[C@H]3N)O[C@@H]2CO)[C@H](N)[C@@H](O)[C@@H]1O,0.0951% (inactive),–
O=P(O)(O)C(Sc1ccc(Cl)cc1)P(=O)(O)O,0.743% (inactive),–
CC[C@H](C)[C@H](NC(=O)[C@H](Cc1ccccc1)NC(=O)[C@H](C)NC(=O)[C@H](CC(=O)O)NC(=O)[C@H](CCCCN)NC(=O)[C@H](CO)NC(=O)[C@@H]1CCCN1C(=O)[C@@H]1CCC(=O)N1)C(=O)NCC(=O)N[C@@H](CC(C)C)C(=O)N[C@@H](CCSC)C(N)=O ([pGlu]PSKDAFIGLM-NH2),4.75% (inactive),–
Cc1cccc(Nc2ncccc2C(=O)O)c1C,14.4% (inactive),–
CCCCCC(O)/C=C/C=O (stereo not given),-0.642% (inactive),–
OCCO[C@@H]1[C@@H](O)[C@H](O)[C@@H](CO)O[C@@H]1O,0.841% (inactive),–
N[C@H](CCC(=O)O)C(=O)O,10.6% (inactive),–
CC(O)CN(C)C (stereo not given),-3.9% (inactive),–
Cc1ccc(C2(O)CCN(CCCC(=O)c3ccc(F)cc3)CC2)cc1,–,11.9 µM (active)
CO[C@H]1O[C@@H]2O[C@@]3(C)CC[C@H]4[C@H](C)CC[C@@H]([C@H]1C)[C@@]24OO3,–,1.68 µM (active)
CC1=C(/C=C/C(C)=C/C=C/C(C)=C/C(=O)Oc2c(C)c(C)c3c(c2C)CC[C@@](C)(CCC[C@H](C)CCC[C@H](C)CCCC(C)C)O3)C(C)(C)CCC1,13.8% (inactive),–
O=C(O)[C@@H](O)[C@H](O)[C@H](O)[C@@H](O)C(=O)O (tested in a mixture with another compound),-8.54% (inactive),–
O=C(Cn1c(=O)sc2ccc(Cl)cc21)N1CCN(CCO)CC1,6.28% (inactive),–
NS(=O)(=O)c1cc2c(cc1Cl)NC(Cc1ccccc1)NS2(=O)=O (stereo not given),-15% (inactive),–
c1cnc2cc3c(cc2n1)[C@@H]1CNC[C@H]3C1,-0.0202% (inactive),–
NCCCC[C@H](NC(=O)[C@@H]1CCCN1C(=O)[C@@H]1CSSC[C@H](N)C(=O)N[C@@H](Cc2ccccc2)C(=O)N[C@@H](Cc2ccccc2)C(=O)N[C@@H](CCC(N)=O)C(=O)N[C@@H](CC(N)=O)C(=O)N1)C(=O)NCC(N)=O,1.19% (inactive),–
